Test [1] has as its system Proto-oncogene tyrosine-protein kinase receptor Ret (Homo sapiens), P07949 [Y791F]. As to conditions: at 1 µM.
Test [2] concerns the target Macrophage-stimulating protein receptor (Homo sapiens) (UniProt Q04912). The note with it: at 0.1 µM.
The target is the same in test [3]. The note with it: at 1 µM.
Test [4] deals with Proto-oncogene tyrosine-protein kinase ROS (Homo sapiens) (UniProt P08922). The note with it: at 0.1 µM.
Test [5] has the same target. The note with it: at 1 µM.
For test [6], the target named is Proto-oncogene tyrosine-protein kinase Src (Homo sapiens) (UniProt P12931). As to conditions: at 0.1 µM.
Sequence of Proto-oncogene tyrosine-protein kinase Src (Homo sapiens) (P12931 2-536 limits assumed): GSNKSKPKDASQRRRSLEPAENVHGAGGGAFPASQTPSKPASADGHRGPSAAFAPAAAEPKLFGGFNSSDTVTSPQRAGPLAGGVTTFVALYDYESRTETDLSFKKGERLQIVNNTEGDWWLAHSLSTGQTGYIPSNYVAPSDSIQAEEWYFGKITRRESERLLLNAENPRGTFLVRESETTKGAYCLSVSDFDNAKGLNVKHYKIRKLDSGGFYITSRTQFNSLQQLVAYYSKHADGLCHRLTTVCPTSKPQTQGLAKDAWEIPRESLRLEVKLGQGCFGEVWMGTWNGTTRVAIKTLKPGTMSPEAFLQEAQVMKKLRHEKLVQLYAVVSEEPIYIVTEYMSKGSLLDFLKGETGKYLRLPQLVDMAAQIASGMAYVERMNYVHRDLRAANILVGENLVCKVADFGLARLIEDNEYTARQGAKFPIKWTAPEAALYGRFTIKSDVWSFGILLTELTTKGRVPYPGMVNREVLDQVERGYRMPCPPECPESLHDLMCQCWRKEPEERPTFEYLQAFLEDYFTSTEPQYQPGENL
The target is the same in test [7]. As to conditions: at 1 µM.
The target of test [8] is Tyrosine-protein kinase Srms (Homo sapiens) (UniProt Q9H3Y6). The note with it: at 0.1 µM.
Sequence of Tyrosine-protein kinase Srms (Homo sapiens) (Q9H3Y6 whole entry): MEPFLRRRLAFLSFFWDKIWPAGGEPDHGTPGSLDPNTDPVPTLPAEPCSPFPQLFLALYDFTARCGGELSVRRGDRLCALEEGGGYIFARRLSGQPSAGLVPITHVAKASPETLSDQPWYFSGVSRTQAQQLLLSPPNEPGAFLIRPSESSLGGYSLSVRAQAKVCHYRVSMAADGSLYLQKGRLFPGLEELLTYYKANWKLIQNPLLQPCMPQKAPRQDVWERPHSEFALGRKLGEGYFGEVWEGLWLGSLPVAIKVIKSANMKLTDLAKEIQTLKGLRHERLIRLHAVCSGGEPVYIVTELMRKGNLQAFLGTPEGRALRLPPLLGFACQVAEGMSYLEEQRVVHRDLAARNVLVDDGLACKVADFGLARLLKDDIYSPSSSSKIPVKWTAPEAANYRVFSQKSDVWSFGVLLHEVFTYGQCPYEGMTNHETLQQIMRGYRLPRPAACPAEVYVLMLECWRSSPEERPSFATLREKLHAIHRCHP
Test [9] has the same target. The note with it: at 1 µM.
In test [10] the target is Tyrosine-protein kinase SYK (Homo sapiens) (UniProt P43405). The note with it: at 0.1 µM.
The target is the same in test [11]. The note with it: at 1 µM.
For test [12], the target named is T1, Tyrosine-protein kinase Tec (Homo sapiens) (UniProt P42680).
T1 sequence (whole entry): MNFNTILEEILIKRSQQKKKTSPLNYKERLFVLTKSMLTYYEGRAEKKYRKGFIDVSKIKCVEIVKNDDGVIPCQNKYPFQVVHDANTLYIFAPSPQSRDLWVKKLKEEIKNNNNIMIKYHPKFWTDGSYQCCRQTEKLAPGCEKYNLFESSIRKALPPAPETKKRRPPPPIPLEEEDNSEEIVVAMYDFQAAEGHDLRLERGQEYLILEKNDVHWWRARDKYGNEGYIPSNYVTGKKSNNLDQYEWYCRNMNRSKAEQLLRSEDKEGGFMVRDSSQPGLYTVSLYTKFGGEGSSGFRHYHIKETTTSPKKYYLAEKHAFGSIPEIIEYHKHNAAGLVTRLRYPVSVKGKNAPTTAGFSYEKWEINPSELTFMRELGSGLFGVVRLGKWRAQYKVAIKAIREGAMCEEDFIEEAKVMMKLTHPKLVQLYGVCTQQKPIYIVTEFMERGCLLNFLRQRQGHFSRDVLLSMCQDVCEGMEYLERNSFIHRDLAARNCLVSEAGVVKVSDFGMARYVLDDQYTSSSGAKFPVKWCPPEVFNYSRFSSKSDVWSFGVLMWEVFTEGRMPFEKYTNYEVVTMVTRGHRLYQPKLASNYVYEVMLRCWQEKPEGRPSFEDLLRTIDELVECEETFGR
The note with it: at 0.1 µM.

Test [13] addresses T1, Tyrosine-protein kinase Tec (Homo sapiens). The note with it: at 1 µM.
The target in test [14] is Angiopoietin-1 receptor (Homo sapiens) (UniProt Q02763). The note with it: at 0.1 µM.
Sequence of Angiopoietin-1 receptor (Homo sapiens) (Q02763 whole entry): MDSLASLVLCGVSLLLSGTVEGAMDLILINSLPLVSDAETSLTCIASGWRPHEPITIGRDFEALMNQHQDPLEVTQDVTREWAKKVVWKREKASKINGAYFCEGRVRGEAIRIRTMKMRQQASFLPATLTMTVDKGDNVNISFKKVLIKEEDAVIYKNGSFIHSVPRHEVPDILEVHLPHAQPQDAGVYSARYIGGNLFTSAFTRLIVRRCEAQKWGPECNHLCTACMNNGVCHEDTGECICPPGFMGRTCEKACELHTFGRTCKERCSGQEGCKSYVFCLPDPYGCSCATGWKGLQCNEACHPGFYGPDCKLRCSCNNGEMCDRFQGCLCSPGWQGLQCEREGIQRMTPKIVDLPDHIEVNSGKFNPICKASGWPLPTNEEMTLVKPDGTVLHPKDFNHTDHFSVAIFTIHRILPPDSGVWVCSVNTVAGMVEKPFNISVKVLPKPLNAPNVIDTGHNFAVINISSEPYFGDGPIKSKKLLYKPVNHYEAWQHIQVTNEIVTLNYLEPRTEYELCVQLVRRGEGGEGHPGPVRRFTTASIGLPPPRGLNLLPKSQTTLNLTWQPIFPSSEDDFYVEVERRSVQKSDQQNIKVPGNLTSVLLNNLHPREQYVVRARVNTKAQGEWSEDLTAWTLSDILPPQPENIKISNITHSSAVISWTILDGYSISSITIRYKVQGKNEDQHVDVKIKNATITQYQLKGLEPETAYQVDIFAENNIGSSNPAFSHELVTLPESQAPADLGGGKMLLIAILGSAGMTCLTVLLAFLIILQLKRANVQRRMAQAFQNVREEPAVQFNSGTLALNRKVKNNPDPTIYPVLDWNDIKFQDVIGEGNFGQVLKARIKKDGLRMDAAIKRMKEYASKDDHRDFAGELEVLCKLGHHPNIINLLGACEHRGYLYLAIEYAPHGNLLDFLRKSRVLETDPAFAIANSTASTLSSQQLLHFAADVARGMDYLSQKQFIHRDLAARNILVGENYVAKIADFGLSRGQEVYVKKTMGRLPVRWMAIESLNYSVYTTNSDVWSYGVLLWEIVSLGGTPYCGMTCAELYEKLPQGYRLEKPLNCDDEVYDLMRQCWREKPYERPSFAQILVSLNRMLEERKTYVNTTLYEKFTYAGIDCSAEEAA
For test [15] the target is unchanged. The note with it: at 1 µM.
Test [16] deals with T2, Non-receptor tyrosine-protein kinase TNK1 (Homo sapiens) (UniProt Q13470).
T2 sequence (whole entry): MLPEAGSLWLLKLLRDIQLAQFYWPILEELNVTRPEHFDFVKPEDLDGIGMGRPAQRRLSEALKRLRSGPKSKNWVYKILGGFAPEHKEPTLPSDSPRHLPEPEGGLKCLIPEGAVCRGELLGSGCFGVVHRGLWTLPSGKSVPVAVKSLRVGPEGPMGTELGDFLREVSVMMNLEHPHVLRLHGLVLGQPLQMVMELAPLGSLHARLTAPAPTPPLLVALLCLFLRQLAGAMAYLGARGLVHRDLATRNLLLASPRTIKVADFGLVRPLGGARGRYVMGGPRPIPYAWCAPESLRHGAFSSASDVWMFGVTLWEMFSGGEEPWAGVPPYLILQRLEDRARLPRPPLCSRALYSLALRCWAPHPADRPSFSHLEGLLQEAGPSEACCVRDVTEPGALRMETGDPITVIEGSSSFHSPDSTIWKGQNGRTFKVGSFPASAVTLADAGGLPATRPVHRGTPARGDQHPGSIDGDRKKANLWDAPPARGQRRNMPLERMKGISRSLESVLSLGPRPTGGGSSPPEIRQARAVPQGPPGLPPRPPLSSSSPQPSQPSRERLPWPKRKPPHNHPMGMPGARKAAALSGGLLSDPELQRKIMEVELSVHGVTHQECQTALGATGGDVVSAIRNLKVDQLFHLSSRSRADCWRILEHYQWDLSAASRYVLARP
As to conditions: at 0.1 µM.

The target in test [17] is T2, Non-receptor tyrosine-protein kinase TNK1 (Homo sapiens). As to conditions: at 1 µM.
Test [18] addresses Activated CDC42 kinase 1 (Homo sapiens) (UniProt Q07912). As to conditions: at 0.1 µM.
Test [19] shares this target. The note with it: at 1 µM.
Test [20] has as its target High affinity nerve growth factor receptor (Homo sapiens) (UniProt P04629). As to conditions: at 0.1 µM.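 Also: each value is a mean of replicate percent inhibition readings against TRKA kinase.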

Several values for one entry are separate records, joined by “and”; a condition that tells them apart may be missing. Identical values can stand only once.

In general, inhibition refers to the drop in the measured response relative to a control, in per cent.

Sequence of Proto-oncogene tyrosine-protein kinase receptor Ret (Homo sapiens), P07949 [Y791F] (P07949 whole entry Y791F): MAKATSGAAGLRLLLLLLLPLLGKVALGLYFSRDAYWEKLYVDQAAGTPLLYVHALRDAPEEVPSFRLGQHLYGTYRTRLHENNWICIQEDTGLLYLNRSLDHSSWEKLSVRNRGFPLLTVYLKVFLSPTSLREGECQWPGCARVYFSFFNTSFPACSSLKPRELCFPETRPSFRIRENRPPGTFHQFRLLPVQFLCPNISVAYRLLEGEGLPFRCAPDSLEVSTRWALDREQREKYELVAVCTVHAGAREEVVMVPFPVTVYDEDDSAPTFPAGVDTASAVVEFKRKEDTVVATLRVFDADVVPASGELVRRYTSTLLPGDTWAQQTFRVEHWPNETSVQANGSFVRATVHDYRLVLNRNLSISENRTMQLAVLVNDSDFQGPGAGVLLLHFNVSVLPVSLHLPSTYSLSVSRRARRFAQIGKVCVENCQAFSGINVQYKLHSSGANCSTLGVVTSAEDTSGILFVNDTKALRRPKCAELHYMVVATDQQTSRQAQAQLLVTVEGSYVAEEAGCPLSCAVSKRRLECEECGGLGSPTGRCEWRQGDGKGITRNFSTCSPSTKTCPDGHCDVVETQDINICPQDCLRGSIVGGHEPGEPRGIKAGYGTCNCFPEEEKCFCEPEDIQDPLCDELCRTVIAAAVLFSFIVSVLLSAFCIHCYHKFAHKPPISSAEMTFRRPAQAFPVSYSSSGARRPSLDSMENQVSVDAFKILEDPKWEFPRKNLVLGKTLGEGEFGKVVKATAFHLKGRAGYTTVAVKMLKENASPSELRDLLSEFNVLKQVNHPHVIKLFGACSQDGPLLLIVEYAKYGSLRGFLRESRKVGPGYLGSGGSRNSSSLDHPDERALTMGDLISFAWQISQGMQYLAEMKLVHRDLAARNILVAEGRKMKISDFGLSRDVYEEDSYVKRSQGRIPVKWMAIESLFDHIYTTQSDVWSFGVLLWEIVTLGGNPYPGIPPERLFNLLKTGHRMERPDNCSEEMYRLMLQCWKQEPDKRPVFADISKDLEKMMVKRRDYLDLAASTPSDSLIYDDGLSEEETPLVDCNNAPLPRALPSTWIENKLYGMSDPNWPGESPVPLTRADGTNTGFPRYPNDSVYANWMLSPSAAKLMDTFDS
Sequence of Activated CDC42 kinase 1 (Homo sapiens) (Q07912 whole entry, looked up): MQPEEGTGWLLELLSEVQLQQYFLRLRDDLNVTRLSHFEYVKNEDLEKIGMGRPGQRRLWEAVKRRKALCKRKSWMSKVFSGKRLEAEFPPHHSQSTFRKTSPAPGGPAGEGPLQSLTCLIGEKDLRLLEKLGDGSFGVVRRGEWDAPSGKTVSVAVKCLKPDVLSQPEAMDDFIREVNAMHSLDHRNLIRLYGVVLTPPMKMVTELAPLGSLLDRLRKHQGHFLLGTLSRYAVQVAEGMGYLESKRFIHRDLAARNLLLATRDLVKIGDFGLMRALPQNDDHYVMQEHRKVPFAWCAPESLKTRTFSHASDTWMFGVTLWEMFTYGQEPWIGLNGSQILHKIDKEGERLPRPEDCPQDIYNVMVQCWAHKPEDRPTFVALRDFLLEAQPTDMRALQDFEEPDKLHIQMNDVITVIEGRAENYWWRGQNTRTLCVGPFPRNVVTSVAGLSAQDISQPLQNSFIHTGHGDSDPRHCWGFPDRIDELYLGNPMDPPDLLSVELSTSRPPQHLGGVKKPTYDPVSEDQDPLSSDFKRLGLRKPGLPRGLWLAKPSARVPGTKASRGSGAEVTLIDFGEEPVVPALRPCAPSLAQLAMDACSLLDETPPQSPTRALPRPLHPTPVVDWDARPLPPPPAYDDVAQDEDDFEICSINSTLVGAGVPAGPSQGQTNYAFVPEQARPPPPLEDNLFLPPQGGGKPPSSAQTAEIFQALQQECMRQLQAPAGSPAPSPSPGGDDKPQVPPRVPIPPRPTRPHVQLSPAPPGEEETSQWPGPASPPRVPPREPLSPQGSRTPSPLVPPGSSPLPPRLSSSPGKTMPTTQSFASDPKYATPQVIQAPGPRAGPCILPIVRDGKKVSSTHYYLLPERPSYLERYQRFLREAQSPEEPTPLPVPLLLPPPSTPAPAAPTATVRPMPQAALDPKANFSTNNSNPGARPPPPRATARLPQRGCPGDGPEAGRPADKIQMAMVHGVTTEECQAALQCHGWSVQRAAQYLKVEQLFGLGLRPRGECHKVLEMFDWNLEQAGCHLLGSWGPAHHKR
Sequence of High affinity nerve growth factor receptor (Homo sapiens) (P04629 33-796 limits assumed): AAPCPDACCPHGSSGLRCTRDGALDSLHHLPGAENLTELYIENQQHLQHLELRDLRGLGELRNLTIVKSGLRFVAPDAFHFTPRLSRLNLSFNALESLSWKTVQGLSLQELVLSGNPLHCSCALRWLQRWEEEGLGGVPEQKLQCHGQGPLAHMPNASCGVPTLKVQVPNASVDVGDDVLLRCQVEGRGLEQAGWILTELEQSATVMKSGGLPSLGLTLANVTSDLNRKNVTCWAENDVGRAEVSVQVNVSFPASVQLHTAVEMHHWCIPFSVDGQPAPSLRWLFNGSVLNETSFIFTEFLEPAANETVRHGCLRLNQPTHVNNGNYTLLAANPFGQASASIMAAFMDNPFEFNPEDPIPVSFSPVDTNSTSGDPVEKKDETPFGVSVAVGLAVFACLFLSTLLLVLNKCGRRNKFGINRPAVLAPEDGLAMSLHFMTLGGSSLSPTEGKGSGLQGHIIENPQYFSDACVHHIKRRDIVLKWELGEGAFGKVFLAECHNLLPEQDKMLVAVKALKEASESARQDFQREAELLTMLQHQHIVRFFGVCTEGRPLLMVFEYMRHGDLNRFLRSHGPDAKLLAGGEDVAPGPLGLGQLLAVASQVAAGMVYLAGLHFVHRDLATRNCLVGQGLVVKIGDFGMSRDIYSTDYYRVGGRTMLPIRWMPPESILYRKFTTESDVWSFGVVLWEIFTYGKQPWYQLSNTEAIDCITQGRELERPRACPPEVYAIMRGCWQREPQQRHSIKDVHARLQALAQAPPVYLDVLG

`COc1cccc(Nc2nccc(-c3cnn4ncccc34)n2)c1`: the inhibition in test [1] is 24%; in test [2] it was 6.23%; in test [3] it was 15.1%; in test [4] it was 38.2%; in test [5] it was 71.1%; in test [6], 7.33%. Further, the inhibition in test [7] is 41.6%; in [8], 1.25%; in test [9], -1.9%; in test [10], -0.98%; in test [11], 34.2%; in [12], 4.27%. The inhibition came out at 25.1% in test [13]; 5.94% in test [14]; 21.3% in [15]; 15.3% in test [16]; 65.9% in test [17]; 1.79% in test [18]. Also, the inhibition in test [19] was 21.7%; in test [20], 4.75%.
Consider `CNC(=O)c1sc(-n2cnc3cc(OC)c(OC)cc32)cc1OCc1ccccc1C(F)(F)F`, for which the inhibition turned out to be 14.2% in [1]; 1.42% in test [2]; 3.32% in [3]; 3.19% in test [4]; 5.06% in test [5]; 6.71% in test [6]. The inhibition was 8.35% in [7]; -1.1% in [8]; 0.5% in [9]; -0.5% in test [10]; -4% in test [11]; 1.74% in test [12]. Moreover, the inhibition in [13] stood at 9.64%; in test [14] it was 2.19%; in test [15], 9.86%; in [16], 4.58%; in test [17], 29.1%; in [18] it was 1.43%. In addition, the values for the inhibition in [19] and in test [20] were 4.41% and 1.34%, respectively.
Take `CCS(=O)(=O)c1ccc(OC)c(Nc2ncc(-c3cccc(F)c3)o2)c1`: the inhibition in test [1] was 56.6%; in [2], 10.3%; in [3] it was 6.8%; in test [4] it was 8.05%; in test [5] it was 27.5%; in test [6], 49.4%. The inhibition in [7] was 89.3%; in [8], 3.47%; in [9], 18.5%; in [10], 0.45%; in [11] it was 1.66%; in [12], 9.86%. The inhibition turned out to be 37.2% in test [13]; 4.21% in test [14]; 14.1% in test [15]; 27.4% in test [16]; 76.5% in test [17]; 2.97% in test [18]. Further, the inhibition is 13.2% in [19] and 6.84% in [20].
`Fc1cccc(COc2ccc(Nc3ncncc3C#Cc3ccccc3)cc2Cl)c1`: the inhibition in [1] was 15.1%; in [2], 1.12%; in [3], 1.28%; in [4], 7.63%; in [5], 4.43%; in test [6] it was 4.7%. For the same compound, the inhibition in test [7] was 9.06%; in [8] it was -1.92%; in [9], -0.3%; in test [10], -5.72%; in [11], -0.97%; in [12], 4.69%. The inhibition in test [13] was 4.11%; in [14], 1.87%; in test [15] it was 2.11%; in test [16], 1.37%; in test [17], 9.13%; in test [18], 1.84%. In addition, the inhibition in test [19] turned out to be 3.24%; in [20], 2.85%.
Turning to `Nc1nonc1-c1nc2cnccc2n1C1CC1`, the inhibition in [1] was 6.05% and 3.67%; in [2] it was -0.62% and 3.72%; in [3] it was 9.46% and 1.74%; in test [4], 7.08% and 4.44%; in test [5] it was 15.1% and 14.1%; in test [6], 3.78% and -1.17%. The inhibition is 8.03% and 5.68% in [7]; -1.43% and -0.81% in test [8]; 0.98% and 0.04% in test [9]; 1.89% and -3.36% in [10]; -1.65% and 0.1% in test [11]; 4.66% and -0.83% in test [12]. For the same compound, the inhibition in test [13] is 7.39% and -0.23%; in [14] it was 1.33% and 1.27%; in [15] it was 5.19% and 4.75%; in [16], 3.99% and 1.62%; in [17] it was 9.35% and 9.64%; in test [18], 1.76% and 0.5%. Besides, the inhibition was 3.72% and 0.02% in test [19]; 3.67% and -0.15% in test [20].
Turning to `COc1cc(Nc2ncc(-c3ccccc3)o2)cc(OC)c1`, the inhibition in [1] is 13.2%; in test [2], 4.66%; in [3] it was -0.05%; in [4] it was 3.98%; in test [5], 11.9%; in test [6], 14.9%. The inhibition was 49.7% in [7]; 2.58% in [8]; 3.5% in test [9]; -2.45% in test [10]; -7.57% in test [11]; 2.12% in test [12]. For the same compound, the inhibition in test [13] worked out at 7.94%; in test [14], 3.94%; in test [15], 7.85%; in test [16] it was 2.49%; in test [17], 31.1%; in test [18], 1.44%. The inhibition in [19] stood at 3.07%; in [20], 3.5%.

The values are drawn from ChEMBL document CHEMBL1961873, “Compounds: GSK PKIS; Assays: Nanosyn kinase panel” (2012).
